One assay has as its target T1, Aspartate--tRNA(Asp/Asn) ligase (Mycobacterium tuberculosis (strain ATCC 25618 / H37Rv)) (UniProt P9WFW3). Further: in the data most compounds retested in dose-response had high values.
T1 sequence (whole entry): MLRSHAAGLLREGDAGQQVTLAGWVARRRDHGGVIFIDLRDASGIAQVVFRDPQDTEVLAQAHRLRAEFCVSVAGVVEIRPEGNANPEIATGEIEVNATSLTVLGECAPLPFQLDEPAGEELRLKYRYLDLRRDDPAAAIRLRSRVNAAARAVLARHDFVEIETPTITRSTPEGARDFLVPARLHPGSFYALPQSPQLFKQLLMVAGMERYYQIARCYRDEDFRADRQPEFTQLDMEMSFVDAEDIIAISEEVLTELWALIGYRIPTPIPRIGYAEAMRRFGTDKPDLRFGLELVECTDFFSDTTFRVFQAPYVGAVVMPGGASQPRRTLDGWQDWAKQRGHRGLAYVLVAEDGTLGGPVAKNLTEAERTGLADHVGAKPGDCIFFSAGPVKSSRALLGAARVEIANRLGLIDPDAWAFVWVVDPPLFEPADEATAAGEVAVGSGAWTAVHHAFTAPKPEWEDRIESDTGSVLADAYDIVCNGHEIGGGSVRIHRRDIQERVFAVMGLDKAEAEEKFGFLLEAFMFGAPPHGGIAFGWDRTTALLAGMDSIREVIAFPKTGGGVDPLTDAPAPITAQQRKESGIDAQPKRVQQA
Put plainly: Assay for Asp RNA synthetase-1 from Mycobacterium tuberculosis. Type of assay: functional. The conditions noted are these: 30 µM. Also noted: scale not given: direction of the effect not stated beside the values.
As for `c1ccc(C[C@H]2[C@H](N3CCOCC3)CCN2Cc2cccnc2)cc1`, the Percent Effect is 2.33%.

With `CCc1nc(C2CCCN2C(=O)c2ccoc2C)no1` (stereo not given), the Percent Effect stood at 1.77%. For the molecule `Cc1ccc(Oc2ccc(NC(=O)NCC3CCOC3)cn2)cc1C` (stereo not given), the Percent Effect turned out to be 0.322%. On the same count and under the same terms, the result for `Cc1cc(C)cc(-c2cccc(CC3(C(=O)O)CCOCC3)c2)c1` reads 2.93%; that for `Cc1cnc(CNc2c(F)cccc2-n2cccn2)o1`, -2.01%; that for `CCN(C)Cc1cnc(S(=O)(=O)CC)n1CCOC`, -5.11%.

Consider `O=C(c1cscn1)N1CC[C@]2(C[C@@H](OCCN3CCCC3)CO2)C1`, for which the Percent Effect was -3.81%.

Take `O=C(c1ccncc1)N1CCC(c2nc(O)cc(-c3ccncc3)n2)C1` (stereo not given): the Percent Effect was -0.574%. With `Cc1cnn(CC(C)NCc2csc(-c3ccco3)n2)c1` (stereo not given), the Percent Effect came to 2.75%.

On to `Cc1cc(CN2CCN(C(=O)Nc3cccnc3)CC2)on1`, for which the Percent Effect is -2.97%. Same read-out and setting: the result for `O=C(NCc1ccccn1)[C@H]1COC[C@H]2CN(Cc3ccoc3)C[C@H]21` reads -0.779%; that for `c1cnc2c(c1)cc(C1CCOCC1)n2CCN1CCOCC1`, 3.26%; that for `Cc1nc(C)n(CC2CCCN(CCc3ccncc3)C2)n1` (stereo not given), 0.891%. Turning to `CC(C(=O)NCc1ccc(-n2cncn2)nc1)n1ccnc1` (stereo not given), the Percent Effect was 5.56%.

Consider `Cc1ccc(CN2CCc3ncnc(C4CC4)c3CC2)s1`, for which the Percent Effect turned out to be 9.9%. Same read-out and setting: the result for `CCC1CN(C(=O)c2ccccc2N2CCCC2)CCN1C(C)C` (stereo not given) reads -4.91%.

With `Cc1ccc2c(ccn2CCC(=O)O)c1`, the Percent Effect worked out at 0.776%. Same read-out and setting: the result for `CN(Cc1ccco1)C(=O)CN1CCCCC1Cn1cccn1` (stereo not given) reads -0.346%. Still for that read-out and setting: the result for `COc1ccc(C(O)CNC(=O)NCc2csc(C)n2)cc1` (stereo not given) reads -1.2%; that for `c1cnnc(N2CCCC(NCc3nnc(-c4ccco4)o3)C2)c1` (stereo not given), -0.7%.

In the case of `CC(C)Nc1nc2c(cc1C(=O)N(C)C)CCNCC2`, the Percent Effect came out at 3.61%.

For the next assay, the target named is Shiga toxin 2 (Escherichia coli O157:H7) (UniProt P09385+P09386). Put plainly: E. coli 0.157:H7 Shiga Toxin SOP - stx2 screening assay. Type of assay: functional. Details: scale not given: direction of the effect not stated beside the values. The conditions noted are these: 30 µM.
For `CCSCCC(=O)NS(=O)(=O)c1ccc2c(c1)OCCO2`, the Percent Effect was -25.1%. On the same count and under the same terms, the result for `O=C1CC(c2ccccc2)C2(CCN(CC3CC3)CC2)N1` (stereo not given) reads -14.7%; that for `Cn1ccc2ccnc(CC3CN(C(=O)C4CCC(F)(F)CC4)C3)c21`, -23.1%; that for `Cn1cc(C(=O)NC2CCN(C(=O)NCCSC(F)(F)F)CC2)cn1`, -30.6%.

In the case of `CN(Cc1nnc(C2CC2)o1)C1CCN(CCCc2cnn(C)c2)C1` (stereo not given), the Percent Effect is -45.6%. Consider `CCOC(=O)C1CCN(C(=O)Cn2ccc3cc(Br)ccc32)CC1`, for which the Percent Effect is -21.9%. The same measure, in the same setting: the result for `COCCOc1ncccc1C(=O)Nc1ccc(-n2cncn2)c(F)c1` reads 30.5%; that for `CC(=O)N1CCc2c(nc(-c3ccncc3)nc2N(C)CC(O)CO)C1` (stereo not given), 5.83%; that for `CN1CCOC(CNCc2nc(-c3ccccc3)cs2)C1` (stereo not given), -26%.

In the case of `CN(C)C(=O)NCc1cc2n(n1)CCN(C[C@H]1[C@@H]3CNC[C@@H]31)C2`, the Percent Effect was -21.2%. `CN1CCCC1CNC(=O)c1nnn(-c2ccc(F)cc2)c1C1CC1` (stereo not given): the Percent Effect was -26%.

Take `CC(Cn1ccnc1)NC(=O)NCCc1ccccn1` (stereo not given): the Percent Effect was -8.89%. Consider `Cc1cnn(CCC(=O)N2CCC(Nc3cccnn3)CC2)c1`, for which the Percent Effect is 16.1%. On the same count and under the same terms, the same measure for `CCn1cnnc1CNC(=O)c1ccc(Cl)cc1F`: -53.7%; for `Cn1nc(C(=O)N2CCCCC2c2nc3cc(F)ccc3[nH]2)ccc1=O` (stereo not given): -1.06%; for `Cc1nn(C)c(C)c1C1CCCN1C(=O)c1ccc(CN(C)C)cc1` (stereo not given): -14%. As to `O=C(CN1CCCCC1Cn1cncn1)NCc1ccccn1` (stereo not given), the Percent Effect was found to be 4.47%. Same read-out and setting: the same measure for `CCc1cc(NC2CCN(S(C)(=O)=O)CC2)n2nc(C)c(C)c2n1`: -16%; for `CCc1nc(CN(C)C2CCN(CCNS(=O)(=O)CC)C2)no1` (stereo not given): -60.5%; for `c1ccc(C[C@H]2[C@H](N3CCOCC3)CCN2Cc2cccnc2)cc1`: -7.76%. With `CCc1nc(C2CCCN2C(=O)c2ccoc2C)no1` (stereo not given), the Percent Effect was -24%.

For `Cc1ccc(Oc2ccc(NC(=O)NCC3CCOC3)cn2)cc1C` (stereo not given), the Percent Effect was -6.2%.

Turning to `Cc1cc(C)cc(-c2cccc(CC3(C(=O)O)CCOCC3)c2)c1`, the Percent Effect is -30%.

For `Cc1cnc(CNc2c(F)cccc2-n2cccn2)o1`, the Percent Effect was -27.4%. Still for that read-out and setting: the same measure for `CCN(C)Cc1cnc(S(=O)(=O)CC)n1CCOC`: -0.758%. In the case of `O=C(c1cscn1)N1CC[C@]2(C[C@@H](OCCN3CCCC3)CO2)C1`, the Percent Effect is -17.4%. The same measure, in the same setting: the same measure for `O=C(c1ccncc1)N1CCC(c2nc(O)cc(-c3ccncc3)n2)C1` (stereo not given): 1.62%; for `Cc1cnn(CC(C)NCc2csc(-c3ccco3)n2)c1` (stereo not given): 1.53%; for `Cc1cc(CN2CCN(C(=O)Nc3cccnc3)CC2)on1`: 26.4%. The same measure, in the same setting: the same measure for `O=C(NCc1ccccn1)[C@H]1COC[C@H]2CN(Cc3ccoc3)C[C@H]21`: -0.902%; for `c1cnc2c(c1)cc(C1CCOCC1)n2CCN1CCOCC1`: 4.5%.

With `Cc1nc(C)n(CC2CCCN(CCc3ccncc3)C2)n1` (stereo not given), the Percent Effect is -14.2%. Same read-out and setting: the same measure for `CC(C(=O)NCc1ccc(-n2cncn2)nc1)n1ccnc1` (stereo not given): 19.8%.

For the molecule `Cc1ccc(CN2CCc3ncnc(C4CC4)c3CC2)s1`, the Percent Effect was -8.76%.

The values above are taken from ChEMBL document CHEMBL3988442, “University of Dundee, Small-Polar-MMV Screening Library” (2021).
